Values joined by “and” are separate entries in the source; they are usually repeats but may differ in a detail not shown here. Identical values can stand only once. Out of some 5,500 compounds screened, about 2,000 (36%) were called active. Not shown: some 18% with an inconclusive outcome. No stated cut-off is given here; in the data, active means normalized growth mostly below about 0.91 (no sharp cut-off); inconclusive means no clear call, values can overlap the other calls; inactive means mostly above about 0.92. The list shows a part of the results.
Assay: chemical genetic growth profiling, strain panel (AID 1159580);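 further: tested at 20 µM; growth read once vehicle control cultures reached saturation at 30 °C; 1 = growth at the plate median or of vehicle wells; lower values mean less growth of the strain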
Conditions: S. cerevisiae deletion strains, growth OD

Measured: normalized growth

NC(N)=Nc1nc(CSCCC(N)=NS(N)(=O)=O)cs1
inactive: locus YAL013W, strain DEP1, active compounds read low 1 | locus YAL021C, strain ccr4, active compounds read low 0.996 | locus YAL026C, strain drs2, active compounds read low 0.995 | locus YAL030W, strain snc1, active compounds read low 0.982 | locus YAL040C, strain CLN3, active compounds read low 0.997 | locus YBL061C, strain skt5, active compounds read low 0.978 | locus YBR009C, strain hhf1, active compounds read low 1.01 | locus YBR021W, strain FUR4, active compounds read low 0.996 | locus YBR023C, strain chs3, active compounds read low 0.997 | locus YBR171W, strain sec66, active compounds read low 0.958 | locus YBR229C, strain ROT2, active compounds read low 1 | locus YBR231C, strain swc5, active compounds read low 0.959 | locus YBR279W, strain paf1, active compounds read low 0.997 | locus YCL011C, strain gbp2, active compounds read low 0.993 | locus YCL016C, strain dcc1, active compounds read low 0.992 | locus YCL029C, strain bik1, active compounds read low 1.02 | locus YCL061C, strain MRC1 (second series), active compounds read low 1.01 | locus YCL069W, strain vba3, active compounds read low 0.991 | locus YCR088W, strain abp1, active compounds read low 0.978 | locus YDL005C, strain med2, active compounds read low 0.974 | locus YDL035C, strain GPR1, active compounds read low 1 | locus YDL040C, strain nat1, active compounds read low 0.969 | locus YDL074C, strain BRE1, active compounds read low 1.03 | locus YDL101C, strain DUN1, active compounds read low 1.01 | locus YDL134C, strain PPH21, active compounds read low 1.01 | locus YDL185W, strain tfp1, active compounds read low 1.01 | locus YDL192W, strain arf1, active compounds read low 1.01 | locus YDR001C, strain nth1, active compounds read low 0.972 | locus YDR069C, strain doa4, active compounds read low 0.968 | locus YDR101C, strain arx1, active compounds read low 1.01 | locus YDR137W, strain rgp1, active compounds read low 1 | locus YDR150W, strain NUM1, active compounds read low 0.996 | locus YDR159W, strain sac3, active compounds read low 0.986 | locus YDR162C, strain NBP2, active compounds read low 1.01 | locus YDR195W, strain ref2 0.969 | locus YDR297W, strain sur2, active compounds read low 0.997 | locus YDR318W, strain mcm21, active compounds read low 1.02 | locus YDR334W, strain swr1, active compounds read low 0.967 | locus YDR335W, strain msn5, active compounds read low 0.968 | locus YDR363W, strain ESC2, active compounds read low 0.999 | locus YDR388W, active compounds read low 1.01 | locus YDR392W, strain spt3, active compounds read low 1.02 | locus YDR502C, strain sam2, active compounds read low 1 | locus YEL003W, strain gim4, active compounds read low 0.983 | locus YEL037C, strain rad23, active compounds read low 0.975 | locus YEL061C, strain CIN8 (second series), active compounds read low 0.992 | locus YEL061C, strain CIN8, active compounds read low 1.01 | locus YER002W, strain NOP16, active compounds read low 1 | locus YER015W, strain faa2, active compounds read low 0.986 | locus YER016W, strain bim1, active compounds read low 1.01 | locus YER110C, active compounds read low 1.01 | locus YER111C, strain swi4, active compounds read low 0.991 | locus YER155C, strain BEM2 (second series), active compounds read low 0.988 | locus YER155C, strain BEM2, active compounds read low 1 | locus YER167W, strain BCK2, active compounds read low 1.01 | locus YFR010W, strain ubp6, active compounds read low 1 | locus YGL078C, strain dbp3, active compounds read low 1 | locus YGL086W, strain mad1, active compounds read low 0.996 | locus YGL167C, strain pmr1, active compounds read low 0.961 | locus YGL173C, strain kem1, active compounds read low 0.976 | locus YGL227W, strain vid30, active compounds read low 0.964 | locus YGL240W, strain doc1, active compounds read low 0.973 | locus YGL248W, strain PDE1, active compounds read low 0.985 | locus YGL253W, strain hxk2, active compounds read low 0.991 | locus YGR078C, strain PAC10, active compounds read low 1.03 | locus YGR229C, strain SMI1, active compounds read low 0.989 and 0.992 | locus YGR252W, strain gcn5, active compounds read low 0.993 | locus YHR013C, strain ard1, active compounds read low 1.01 | locus YHR027C, strain rpn1, active compounds read low 0.993 | locus YHR030C, strain SLT2, active compounds read low 1.01 and 0.989 | locus YHR079C, strain IRE1 (second series), active compounds read low 1.01 | locus YHR079C, strain IRE1, active compounds read low 0.972 | locus YHR094C, strain hxt1, active compounds read low 1.01 | locus YHR129C, strain ARP1, active compounds read low 1.01 | locus YHR142W, strain chs7, active compounds read low 0.959 | locus YHR200W, strain rpn10, active compounds read low 1.01 | locus YIL066C, strain RNR3, active compounds read low 1.01 | locus YIL073C, strain SPO22, active compounds read low 1.04 | locus YIL125W, strain kgd1, active compounds read low 1 | locus YIR030C, strain dcg1, active compounds read low 1.01 | locus YJL092W, strain hpr5, active compounds read low 0.987 | locus YJL095W, strain BCK1 (second series), active compounds read low 0.993 | locus YJL095W, strain BCK1, active compounds read low 1.04 and 0.984 | locus YJL115W, strain asf1, active compounds read low 0.983 | locus YJL129C, strain trk1, active compounds read low 0.944 | locus YJL134W, strain LCB3, active compounds read low 1 | locus YJL154C, strain vps35, active compounds read low 0.983 | locus YJL164C, strain tpk1, active compounds read low 1.01 | locus YJL166W, strain qcr8, active compounds read low 0.981 | locus YJL168C, strain set2, active compounds read low 1.01 | locus YJL187C, strain SWE1 (second series), active compounds read low 1.02 | locus YJL187C, strain SWE1, active compounds read low 0.984 | locus YJR043C, strain POL32, active compounds read low 1.01 | locus YJR066W, strain TOR1, active compounds read low 0.921 | locus YJR075W, strain HOC1, active compounds read low 1.01
